A short description of assay [1]: qHTS assay to identify small molecule agonists of the TGF-beta/Smad signaling pathway (AID 1346859; active = well fitted activation curve with a large enough effect in the signal ratio in the repeat runs, not every such curve was filed as active; the % refers to the signal ratio; also: series mostly up to about 77 µM). A digest of the protocol: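 Each well held 4,000 SBE-bla HEK 293T cells incubated overnight before compound addition; 5 hr later the cleavable FRET substrate went on for 2 hr at room temperature, and fluorescence was read at two emissions.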
Background: In qHTS, concentration-response curves come from the screen itself.

The target in assay [2] is Thyrotropin-releasing hormone receptor (Homo sapiens) (UniProt P34981). The assay is described as follows: qHTS assay to identify small molecule antagonists of the thyrotropin-releasing hormone receptor (TRHR) signaling pathway (AID 1346877; active = well fitted inhibition curve with a large enough effect in the repeat runs, not every such curve was filed as active; also: series mostly up to about 51 µM). A digest of the protocol: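 Following an 18 h incubation at 37 °C and a 2 h calcium dye load, TRHR-HEK293 cells were exposed to compound (5 min, room temperature) and challenged with TRH, 1 nM final.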
Sequence of Thyrotropin-releasing hormone receptor (Homo sapiens) (P34981 whole entry, looked up): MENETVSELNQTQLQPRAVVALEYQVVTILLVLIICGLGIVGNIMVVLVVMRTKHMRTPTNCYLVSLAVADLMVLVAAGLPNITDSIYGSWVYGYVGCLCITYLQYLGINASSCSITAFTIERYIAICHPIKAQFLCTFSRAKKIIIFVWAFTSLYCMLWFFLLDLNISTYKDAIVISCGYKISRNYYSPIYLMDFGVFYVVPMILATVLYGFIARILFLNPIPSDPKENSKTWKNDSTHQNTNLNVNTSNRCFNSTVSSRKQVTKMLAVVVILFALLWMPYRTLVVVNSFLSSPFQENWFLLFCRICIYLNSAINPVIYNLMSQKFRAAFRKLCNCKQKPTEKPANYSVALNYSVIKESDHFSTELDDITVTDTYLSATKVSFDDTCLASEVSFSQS

The target is the same in assay [3]. The assay is described as follows: qHTS assay to identify small molecule agonists of the thyrotropin-releasing hormone receptor (TRHR) signaling pathway (AID 1346891; calls by dose curve; also: series mostly up to about 58 µM). A digest of the protocol: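 Screening of agonists relied on calcium signalling in HEK293 cells expressing human TRHR: dye loading 2 h at 37 °C preceded compound addition and a 3-min fluorescence time course.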

Assay [4] can be described thus: Human pregnane X receptor (PXR) small molecule agonists, qHTS cell viability counter screen (AID 1346977). Also: nearly all actives have a fitted effect of over 50% in size. The method, boiled down: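 Tox21 qHTS format; PXR-Luc HepG2, 2,000/well, charcoal-stripped FBS 5%. Cpd exposure 24hr. Read: CellTiter-Fluor fluorescence, multiplexed with luciferase.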
A short description of assay [5]: Caspase-3/7 induction in HepG2 cells by small molecules, qHTS assay (AID 1346978). Also: nearly all actives have a fitted effect of over 15% in size. The method, boiled down: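 Caspase-3/7 induction was measured by Caspase-Glo 3/7 luminescence (30 min, room temperature) after a 17 hr compound exposure of wild-type HepG2 cells seeded at 2,000 per well and pre-incubated 5 hr.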
Assay [6] in a line: Caspase-3/7 induction in CHO-K1 cells by small molecules, qHTS cell viability counter screen (AID 1346979). Also: nearly all actives have a fitted effect of over 35% in size. The method, boiled down: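 CellTiter-Fluor viability check, qHTS format: wild-type CHO-K1, 16hr compound treatment, 1hr reagent incubation, fluorescence read.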
Assay [7] is described as follows: Caspase-3/7 induction in CHO-K1 cells by small molecules, qHTS assay (AID 1346980). Also: nearly all actives have a fitted effect of over 15% in size. A digest of the protocol:
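Luminescent Caspase-Glo 3/7 read (30min, room temperature) quantified apoptosis induction. Cells were wild-type CHO-K1, treated with compound for 17hr at 37 C and 5% CO2.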

The nature of assay [8]: Caspase-3/7 induction in HepG2 cells by small molecules, qHTS cell viability counter screen (AID 1346981). Also: series mostly up to about 92 µM; nearly all actives have a fitted effect of over 30% in size. The method, boiled down: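 Viability determined by CellTiter-Fluor fluorescence in HepG2 wells also used for the luminescent Caspase-Glo 3/7 read. Compounds were present for 16 hr at 37 C, 5% CO2 before reagent addition.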
Assay [9] deals with Nuclear receptor subfamily 1 group I member 2 (Homo sapiens) (UniProt O75469). The assay is described as follows: Human pregnane X receptor (PXR) small molecule agonists, qHTS assay (AID 1346982). Also: nearly all actives have a fitted effect of over 35% in size. Also: potency is read from the fitted curve at half-maximal effect. A digest of the protocol:
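Compound-induced hPXR transactivation of a CYP3A4 luciferase reporter was scored in HepG2 PXR-Luc cells over 24 hr at 37 C, 5% CO2, by luminescence.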

In assay [10] the target is Nuclear receptor subfamily 1 group I member 2 (Rattus norvegicus) (UniProt Q9R1A7). The assay is described as follows: Rat pregnane X receptor (rPXR) activation by small molecules, qHTS assay (AID 1346983). Also: nearly all actives have a fitted effect of over 20% in size. The following applies: rPXR luciferase reporter cells, One-Glo luminescence, 24 h; max activation: hits give high values. The method, boiled down: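 Luminescent readout (One-Glo luciferase, 30 min room temperature) followed 24 hr compound treatment at 37 C of rPXR cells plated 2,000 per well and preincubated 5hr; qHTS format with compounds delivered in DMSO.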
Sequence of Nuclear receptor subfamily 1 group I member 2 (Rattus norvegicus) (Q9R1A7 whole entry, looked up): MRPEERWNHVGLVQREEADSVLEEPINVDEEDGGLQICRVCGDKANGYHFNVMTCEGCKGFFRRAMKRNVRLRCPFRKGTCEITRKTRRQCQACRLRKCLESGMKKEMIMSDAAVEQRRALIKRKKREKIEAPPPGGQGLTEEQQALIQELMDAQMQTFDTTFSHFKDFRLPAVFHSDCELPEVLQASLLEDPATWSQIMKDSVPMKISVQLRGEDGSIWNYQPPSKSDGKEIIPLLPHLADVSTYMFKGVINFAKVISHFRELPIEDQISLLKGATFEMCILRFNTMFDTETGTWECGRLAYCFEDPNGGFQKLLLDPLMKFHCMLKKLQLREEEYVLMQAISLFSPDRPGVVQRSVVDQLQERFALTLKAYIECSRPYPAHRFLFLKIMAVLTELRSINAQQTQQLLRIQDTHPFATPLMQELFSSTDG

A number with no mark means an inactive call. Records with an inconclusive call do not appear. The source made the active and inactive calls. Unless noted, calls follow the shape of the dose curve; as a rule, active = well fitted curve in the direction sought with a large enough effect in the repeat runs; inconclusive = weak or mixed curves; inactive = no such curve, though single readings can be large; an effect the other way counts as inactive or inconclusive.
% is scaled to controls: 0 for no effect and ±100 for the full control effect.

Sequence of Nuclear receptor subfamily 1 group I member 2 (Homo sapiens) (O75469 whole entry, looked up): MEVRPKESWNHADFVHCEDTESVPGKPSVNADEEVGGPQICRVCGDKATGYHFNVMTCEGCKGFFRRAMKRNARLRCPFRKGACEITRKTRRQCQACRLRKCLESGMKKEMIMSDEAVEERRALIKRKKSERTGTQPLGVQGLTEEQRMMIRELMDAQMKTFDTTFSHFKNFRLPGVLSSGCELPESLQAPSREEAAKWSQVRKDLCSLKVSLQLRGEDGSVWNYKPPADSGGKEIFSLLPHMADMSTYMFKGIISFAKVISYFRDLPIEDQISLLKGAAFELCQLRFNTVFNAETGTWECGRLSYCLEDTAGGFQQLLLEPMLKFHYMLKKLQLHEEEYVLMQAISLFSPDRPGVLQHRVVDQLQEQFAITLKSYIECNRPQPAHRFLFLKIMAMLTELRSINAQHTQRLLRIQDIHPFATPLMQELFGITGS

Take `CCN1CCN(C(=O)N[C@@H](C(=O)N[C@@H]2C(=O)N3C(C(=O)O)=C(CSc4nnnn4C)CS[C@H]23)c2ccc(O)cc2)C(=O)C1=O`: the outcome in assay [1], in [2], in [4], in [5], in assay [7] and in [8] was inactive. The Potency entry in assay [3], in assay [6] and in [9] was “inactive” in each case. The max activation in assay [10] is -3.62%.
`Clc1cc(Cl)c(Cl)c(Cl)c1Cl`: the compound was classed as inactive in [1], in assay [2], in assay [4], in [5] and in [7]. Further, the Potency result in [3], in assay [6] and in [9] was “inactive” throughout.
Consider `COc1cc2nc(N3CCN(C(=O)C4CCCO4)CC3)nc(N)c2cc1OC` (stereo not given), for which the call in [1], in assay [2], in assay [4], in assay [5], in assay [7] and in assay [8] was inactive. Also, the Potency entry in assay [3] and in assay [6] was “inactive” each time. Moreover, the max activation in assay [10] was 0.468%.
With `NC(=O)CC[C@@H](N)C(=O)O`, the outcome in assay [1], in [2], in [4], in assay [5], in assay [7] and in [8] was inactive. For the same compound, the Potency entry in assay [3] and in [6] was “inactive” in each case. In addition, the max activation in assay [10] was 0.0386%.
`COc1cc(NS(=O)(=O)c2ccc(N)cc2)ncn1`: the result in assay [1], in assay [2], in assay [4], in [5], in assay [7] and in assay [8] was inactive. The Potency result in assay [3] and in assay [6] was “inactive” in each case. For the same compound, the max activation in assay [10] is -2.45%.
For `CC(C)(Sc1cc(C(C)(C)C)c(O)c(C(C)(C)C)c1)Sc1cc(C(C)(C)C)c(O)c(C(C)(C)C)c1`, the compound was called inactive in assay [1], in assay [2], in assay [4], in assay [5], in assay [7] and in assay [8]. For the same compound, the Potency entry in assay [3] and in assay [6] was “inactive” throughout. Moreover, the max activation in assay [10] is -1.55%.
`Cc1cc(N)no1`: the compound was classed as inactive in [1], in [2], in [4], in assay [5], in assay [7] and in [8]. Besides, the Potency entry in [3] and in assay [9] was “inactive” each time.
With `CN(C)CCc1c[nH]c2ccc(CS(=O)(=O)N3CCCC3)cc12`, the compound was called inactive in assay [1], in assay [2], in assay [4], in assay [5], in [7] and in assay [8]. The Potency entry in assay [3], in assay [6] and in assay [9] was “inactive” throughout. Further, in assay [10], the max activation was -1.76%.
`C/C(=N\O)c1ccc(OCC(=O)N2CCCCC2)cc1`: the compound was classed as inactive in [1], in assay [2], in [4], in assay [5], in [7] and in assay [8]. In assay [3], the Potency result is “inactive”. Further, the Potency in assay [9] was 10.6 µM (active).
Turning to `CCC(C)(C)C`, the call in [1], in assay [2], in assay [4], in assay [5], in [7] and in assay [8] was inactive. In addition, the Potency entry in assay [3] and in assay [9] was “inactive” throughout.
Turning to `CC(=O)OC/C=C(/C)CCC=C(C)C`, the compound was classed as inactive in assay [1], in [4], in assay [5], in assay [7] and in assay [8]. Moreover, the Potency entry in assay [6] and in assay [9] was “inactive” each time.
Consider `COC(=O)c1ccc(NC(C)=O)cc1OC`, for which the call in [1], in [2], in assay [4], in [5], in assay [7] and in [8] was inactive. The Potency entry in [3] and in assay [9] was “inactive” in each case.
Consider `C[C@@H](CN1CC(=O)NC(=O)C1)N1CC(=O)NC(=O)C1`, for which the outcome in assay [1], in [2], in assay [4], in [5], in assay [7] and in assay [8] was inactive. Further, the Potency entry in assay [3] and in assay [9] was “inactive” each time. The max activation in assay [10] is -0.624%.
`CN1CCN(C(=O)C2CCCCC2)CC1`: the outcome in assay [1], in [2], in assay [4], in [5], in [7] and in assay [8] was inactive. Moreover, the Potency result in assay [3] and in assay [9] was “inactive” throughout. Besides, the max activation in assay [10] was -9.64%.
Turning to `OCCC(F)(F)C(F)(F)C(F)(F)C(F)(F)C(F)(F)C(F)(F)F`, the result in [1], in assay [2], in assay [4], in assay [5], in [7] and in assay [8] was inactive. Moreover, the Potency entry in assay [3] and in assay [9] was “inactive” each time.
Take `CCOC(=O)CC`: the compound was called inactive in [1], in [4], in assay [5], in [7] and in assay [8]. Also, the Potency result in assay [6] and in assay [9] was “inactive” each time.
Turning to `COC(=O)N/N=C/c1c[n+]([O-])c2ccccc2[n+]1[O-]`, the outcome in [1], in assay [2], in assay [4], in assay [5], in [7] and in assay [8] was inactive. Also, the Potency result in [9] was “inactive”. Also, in [10], the max activation was -1.2%.
On to `CC(=O)Nc1ccc(S(=O)(=O)Nc2cc(C)on2)cc1`, for which the result in assay [1], in [2], in assay [4], in assay [5], in assay [7] and in assay [8] was inactive. Further, the Potency result in assay [3] and in assay [9] was “inactive” each time.
As for `NNC(=O)CCCCC(=O)NN`, the outcome in [1], in assay [2], in [4], in [5], in [7] and in [8] was inactive. Also, the Potency entry in assay [3] and in [9] was “inactive” throughout.
Regarding `CCCCCCCCCCCCCCCC/C=C/C1CC(=O)OC1=O` (stereo not given), the compound was classed as inactive in assay [1], in assay [4], in assay [5], in [7] and in [8]. For the same compound, the Potency entry in assay [6] and in [9] was “inactive” each time.
Consider `COC(=O)c1c(C)cc(O)c(C)c1O`, for which the compound was classed as inactive in assay [1], in [2], in [4], in assay [5], in assay [7] and in [8]. The Potency result in [3] was “inactive”. Moreover, the Potency in assay [9] was 61.1 µM (active).
For the compound `COC(=O)c1cc(Cl)c(NC(C)=O)cc1OC`, the compound was classed as inactive in assay [1], in assay [4], in [5], in assay [7] and in assay [8]. Also, the Potency entry in [6] and in [9] was “inactive” each time.
For the compound `Cc1cc(=O)oc2cc(O[C@@H]3SC[C@@H](O)[C@H](O)[C@H]3O)ccc12`, the compound was classed as inactive in assay [1], in [4], in assay [5], in assay [7] and in assay [8]. Also, the Potency result in [6] and in assay [9] was “inactive” throughout.
`CCCCCCCCCCCCCCCCN(C)C`: the activation in assay [1] is 0.329% [at 6.97 µM]. Besides, the activity change, negative = cytotoxicity was 1.81% [at 8.39 µM] in assay [4], -2.77% [at 8.39 µM] in [6] and -1.8% [at 8.39 µM] in assay [8]. Besides, the caspase activation in assay [5] was 0.737% [at 8.39 µM]. Also, the caspase-3/7 activation in assay [7] was -0.483% [at 8.39 µM].
`CCNC(=O)C(C)OC(=O)Nc1ccccc1` (stereo not given): the outcome in assay [1], in assay [2], in assay [4], in assay [5], in assay [7] and in assay [8] was inactive. For the same compound, the Potency entry in assay [3] and in assay [9] was “inactive” in each case.
`CCCCCCCCC1CO1` (stereo not given): the result in assay [1], in assay [4], in [5], in assay [7] and in assay [8] was inactive. Besides, in assay [6], the Potency result is “inactive”. Moreover, in assay [9], the Potency was 55.7 µM (active).

The record behind these values is PubChem BioAssay (Tox21).
